Results on 104 compounds are retold here after PubChem BioAssay AID1942 (Johns Hopkins Ion Channel Center, 2009).

Hit rate of the full screen: of about 2,400 compounds, about 580 (24%) were called active. Only a sample is shown. A number with no mark means an inactive call.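 How the source made its calls: active means activity change at or above the mean plus 3 SD of buffer wells without dofetilide, per plate; inactive means the rest.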

For the assay, the target named is Potassium voltage-gated channel subfamily KQT member 2 (Rattus norvegicus) (UniProt O88943). Kind of assay: rat KCNQ2 channel activation by compounds alone, confirmation, counter-screen for hERG block protector project, cell-based, CHO, FluxOR thallium flux (AID 1942).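 Further: normalized value minus buffer-control mean plus three SD of buffer wells.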 As to conditions: CHO-KCNQ2 cells, FluxOR thallium flux fluorescence; at 10 µM; hits give high values.
Sequence of Potassium voltage-gated channel subfamily KQT member 2 (Rattus norvegicus) (O88943 whole entry, looked up): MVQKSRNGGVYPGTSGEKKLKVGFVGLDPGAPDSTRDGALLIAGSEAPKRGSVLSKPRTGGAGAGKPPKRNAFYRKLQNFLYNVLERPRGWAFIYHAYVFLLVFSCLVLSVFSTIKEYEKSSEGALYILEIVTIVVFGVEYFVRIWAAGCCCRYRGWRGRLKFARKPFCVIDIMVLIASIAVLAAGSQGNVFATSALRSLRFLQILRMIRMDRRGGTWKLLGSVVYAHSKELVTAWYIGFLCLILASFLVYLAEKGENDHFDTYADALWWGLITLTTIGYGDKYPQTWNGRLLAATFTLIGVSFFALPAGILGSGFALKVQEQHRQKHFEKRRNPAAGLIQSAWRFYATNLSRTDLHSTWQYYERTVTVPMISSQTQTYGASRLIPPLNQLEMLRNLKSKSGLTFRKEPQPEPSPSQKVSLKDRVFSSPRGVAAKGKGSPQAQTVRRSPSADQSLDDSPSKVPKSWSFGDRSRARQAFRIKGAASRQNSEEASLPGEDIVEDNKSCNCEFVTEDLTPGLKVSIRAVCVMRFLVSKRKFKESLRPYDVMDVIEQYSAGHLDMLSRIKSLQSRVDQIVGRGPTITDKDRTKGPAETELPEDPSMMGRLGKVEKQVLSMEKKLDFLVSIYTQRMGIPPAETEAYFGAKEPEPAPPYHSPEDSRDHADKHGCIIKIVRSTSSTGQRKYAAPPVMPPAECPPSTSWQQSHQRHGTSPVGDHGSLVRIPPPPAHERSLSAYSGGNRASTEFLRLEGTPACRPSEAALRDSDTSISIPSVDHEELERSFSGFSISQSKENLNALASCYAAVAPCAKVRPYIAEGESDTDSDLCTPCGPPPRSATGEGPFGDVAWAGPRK
Turning to `CCCCc1c(O)nc(SCC(=O)O)[nH]c1=O`, the activity change, less the hit threshold is -17.9%.

In the case of `Cc1ccc(Cl)cc1NC(=S)N/N=C/c1cccc2ccccc12`, the activity change, less the hit threshold was -24.4%. On to `OC(CNCC(c1ccc(Cl)cc1Cl)c1c[nH]c2ccccc12)c1ccccc1` (centres undefined), for which the activity change, less the hit threshold is -43.4%. Under `COc1ccc(C(=O)O)cc1S(=O)(=O)Nc1cccc(C(F)(F)F)c1` stands -13.4%.

Turning to `O=C(COC(=O)c1cc[n+]([O-])cc1)Nc1cc([N+](=O)[O-])ccc1Cl`, the activity change, less the hit threshold is -11.7%. The figure for `O=[N+]([O-])c1ccccc1OCCNCc1ccccc1` is -14.6%. Regarding `CC(=O)Nc1ccccc1C(=O)C(=O)Nc1ccccc1`, the activity change, less the hit threshold was -23.5%. The figure for `Cc1ccc(N=Cc2cc(Br)cc(Cl)c2O)cc1` is 5.8% (active). Under `CCN(C(=S)NC(=O)c1ccccc1Br)C1CCCCC1` stands 62.1% (active); under `N#Cc1c(N)c(C(=O)c2ccccc2)n2ccccc12`, -16.1%; under `Oc1c(N=Nc2ccccn2)ccc2ccccc12`, 7.7% (active).

Turning to `O=C(NC(=S)Nc1ccccc1N1CCCC1)c1ccco1`, the activity change, less the hit threshold is 11.2% (active). The figure for `CCOC(=O)c1sc2nc(Cc3ccc(Cl)cc3)[nH]c(=S)c2c1C` is -4.8%; for `Cc1ccc(C)c(NC(=O)CCN2C(=O)[C@@H]3Cc4ccccc4CN3C2=O)c1` it is -23.4%. The figure for `CCOC(=O)c1[nH]cnc1C(=O)Nc1ccc([N+](=O)[O-])cc1` is -11.7%. The figure for `COc1ccc(CNC(=O)C(=O)c2cn(CC(=O)N3CCCC3)c3ccccc23)cc1` is -11.5%. In the case of `Cc1[nH]c(=O)[nH]c(=O)c1S(=O)(=O)N1CCC(C(=O)NC(C)c2ccccc2)CC1` (centres undefined), the activity change, less the hit threshold was -19.6%.

With `OC(COC(c1ccccc1)c1ccccc1)CN1CCCCC1` (centres undefined), the activity change, less the hit threshold was -23.9%. Under `CCOC(=O)N1CCC(N2C(=O)c3ccccc3C2Nc2cccnc2)CC1` (centres undefined) stands -1.9%; under `COc1cc(NC(=O)c2ccc3c(c2)OCO3)ccc1NC(=O)c1cccs1`, -18.6%; under `Cc1ccc2[nH]c3c(c2c1)CNCC3`, -13.7%. Under `O=c1ccc(N=Nc2ccccc2)ccc1O` stands 87.6% (active). The figure for `COc1ccc(/C=C/C(=O)Nc2ccccc2C(=O)O)cc1OC` is 4.9% (active). Consider `CCCCCCCC/C=C\CCCCCCCC(=O)O`, for which the activity change, less the hit threshold is -1%. Under `COc1cccc2sc(Nc3nnc(-c4ccc(F)cc4)o3)nc12` stands 45.4% (active). Under `COc1ccc(-c2nc3ccc(C(=O)NCC(OC)OC)cc3nc2-c2ccc(OC)c(OC)c2)cc1OC` stands -22.7%; under `Cc1ccc(-c2nnn(CC(=O)N(CC3CCCO3)C(C(=O)NC3CCCC3)c3ccc(O)cc3)n2)o1` (centres undefined), -15.8%. The figure for `Cn1c(O)c(N=NC(=S)Nc2ccccc2F)c2cc(S(=O)(=O)N3CCOCC3)ccc21` is -19.7%. With `Cc1nc(NC(=O)c2ccco2)sc1C(=O)O`, the activity change, less the hit threshold is -11.4%. The figure for `Cc1ccc(CNC(=O)CN2C(C)CCCC2C)cc1` (centres undefined) is -17%. Under `COc1ccccc1/C=C1\SC(=S)N(NS(=O)(=O)c2ccc(C)cc2)C1=O` stands -24.5%; under `C/C(=N\Nc1cc(N2CCOCC2)ncn1)c1cccc([N+](=O)[O-])c1`, -15.9%; under `O=C(NC(=S)N1CCN(c2c(Cl)cccc2[N+](=O)[O-])CC1)c1cccs1`, 7.2% (active). In the case of `C=C(C)CNC(=S)Nc1nc2c(cc1C(=O)OCC)CCCC2`, the activity change, less the hit threshold was -9.5%. Under `CC(C)=CCCC1=CCC2C(=O)NNC(=O)C2C1` (centres undefined) stands -15.8%. Under `Cc1cc(F)ccc1NC(=O)C1CCN(C(=O)Nc2ccccc2)CC1` stands -20.3%; under `Cc1ccc(-c2nc3ccccc3c(=O)n2O)cc1`, 6.3% (active).

For `O=C(c1cccc2c1-c1ccccc1C2)N1CCCCC1`, the activity change, less the hit threshold was -20.1%.

Regarding `CCNC(=S)N/N=C1\C(=O)c2cccc3cccc1c23`, the activity change, less the hit threshold is -4%. For `O=C(OCc1ccccc1)/C(=C/c1cccc([N+](=O)[O-])c1)NC(=O)c1ccco1`, the activity change, less the hit threshold was -19.1%. The figure for `CCn1c(O)c(N=NC(=O)CNC(=O)c2ccccc2F)c2ccccc21` is -8.6%; for `O=C(NC(=S)Nc1ccc(C(F)(F)F)cc1)c1csnn1` it is 87% (active). Under `CC(Oc1ccc(Br)cc1)c1nc2c3ccccc3nc(=S)n2[nH]1` (centres undefined) stands 14.3% (active). The figure for `CCC1(C)Cc2c(sc3[nH]c(=S)n(Cc4ccccc4)c(=O)c23)CO1` (centres undefined) is 48.6% (active); for `Cc1ccc(OCCC(=O)OC(C)C(=O)Nc2ccc(Cl)cn2)cc1` (centres undefined) it is -8.9%; for `COc1cccc(CN=c2c([N+](=O)[O-])nn(-c3ccccc3C)n2O)c1` it is -19.6%.

For the compound `C/C(Nc1cccc(F)c1)=C(/C#N)C(N)=O`, the activity change, less the hit threshold was -14.7%. In the case of `O=C(NC(=S)NCc1ccc(-c2nc3ccccc3s2)cc1)c1ccco1`, the activity change, less the hit threshold was -16%. Under `CC1(OC(=O)c2ccc(Cl)nc2)C(=O)C=C2C=C(c3ccc(C#N)cc3)OC=C2C1=O` (centres undefined) stands -15.2%; under `CN1C(=O)c2ccc(C(=O)NCc3ccccc3)cc2C1=O`, -20.8%. As to `CCCNc1c(NS(=O)(=O)c2cccc(C#N)c2)c(=O)oc2ccccc12`, the activity change, less the hit threshold was -15.8%. For the compound `COc1ccc(CN(C)C(=O)c2cccc(NS(=O)(=O)c3ccccc3)c2)cc1F`, the activity change, less the hit threshold was -13.5%. The figure for `O=C1NC2(CCCCCC2)C(=O)N1Cc1ccccc1` is -17.6%; for `CCC(NS(=O)(=O)c1ccc(OC)cc1)C(=O)O` (centres undefined) it is -16.1%; for `COc1ccc(NC(=O)CC23CC4CC(CC(C4)C2)C3)cn1` it is 44.4% (active). For `CSc1ccc(CNc2nc3ccccc3n3cnnc23)cc1`, the activity change, less the hit threshold is -28.3%. The figure for `CCC(=O)N1c2ccc(C)cc2C2=NNC(=S)NC21O` (centres undefined) is -16.9%; for `Cc1ccc(C)n1-n1c(C)nc2scc(-c3ccccc3)c2c1=O` it is -30.9%. With `Cc1nonc1OCCNc1ccc([N+](=O)[O-])cc1`, the activity change, less the hit threshold was -8.5%.

Take `N=c1c2cn[nH]c2nc(SCC(=O)c2ccc(Br)cc2)n1-c1ccc(Br)cc1`: the activity change, less the hit threshold was -23.7%. Regarding `O=C(N1CCOCC1)N1CCC(c2nc(-c3ccc(S(=O)(=O)N4CCOCC4)cc3)no2)CC1`, the activity change, less the hit threshold is -23.6%. The figure for `S=c1nc(-c2ccccc2)c(-c2ccccc2)n[nH]1` is -18.5%; for `Cc1nc2c(C(=O)NCCc3ccccc3)c[nH]n2c(=O)c1Cl` it is -7.3%; for `CCN(CC)C(=O)CN1C(=O)C2CC=C(Cl)CC2C1=O` (centres undefined) it is -12.3%. Under `Cc1cccc(NC(=S)c2nc3ccccc3s2)c1` stands -23.6%; under `O=C(Nc1cccc(N=Cc2cc(Cl)cc(Br)c2O)c1)c1ccco1`, 22.4% (active); under `O=C(N/N=C/c1ccccc1[N+](=O)[O-])c1ccc(CN2CCOCC2)cc1`, -14.3%. Under `CC(C)OC(=O)N(C)c1ccc(C(O)(C(F)(F)F)C(F)(F)F)cc1` stands -9.3%. For `CN1C(=O)/C(=N/OC(=O)c2ccccc2)c2ccccc21`, the activity change, less the hit threshold was -19.8%. The figure for `CCc1ccc(S(=O)(=O)NC(=S)NC2CCCCC2)cc1` is 52.3% (active); for `Cc1cc(OCc2ccc(C(=O)Nc3ccc(C(=O)O)cc3)o2)ccc1Cl` it is -15.9%. On to `O=C(/C=C/c1ccccc1)c1cc(Br)ccc(=O)c1O`, for which the activity change, less the hit threshold was 15% (active). Turning to `O=C(NC(=S)Nc1ccc(N2CCCCC2)cc1)c1ccco1`, the activity change, less the hit threshold was 45.9% (active).

With `Cc1nnc(NC(=O)CN2CCN(Cc3ccc(F)cc3Cl)CC2)s1`, the activity change, less the hit threshold is -27.8%. Under `O=C(O)c1cccc(C(=O)Nc2cccc(NC(=O)C3CCCO3)c2)c1` (centres undefined) stands -21.4%; under `CN1C(=O)/C(=N\OC(=O)c2cccc3ccccc23)c2ccccc21`, -9.4%; under `Cc1cc(C)c2nc(NC(=O)C3CCCO3)sc2c1` (centres undefined), -17%. Consider `C=C(C)CSc1nc(N)cc(=O)[nH]1`, for which the activity change, less the hit threshold was -12%. Consider `O=C(Nc1nnc(-c2ccc3c(c2)CCCC3)o1)C1COc2ccccc2O1` (centres undefined), for which the activity change, less the hit threshold was 4.3% (active).

On to `CC1CCN(C(=S)NC(=O)c2cccc([N+](=O)[O-])c2)CC1`, for which the activity change, less the hit threshold was 5.8% (active).

`Cc1cc([N+](=O)[O-])nn1CC(=O)Nc1ccc(Cl)cn1`: the activity change, less the hit threshold is -1.2%. Under `Cc1ccc(C(=O)CC(=O)c2cccc(F)c2)c(O)c1` stands -14.8%.

For `O=C1NCCN1Cc1ccccc1F`, the activity change, less the hit threshold is -11.9%. For `COc1cc(Br)cc(/C=N/NC(=O)Cc2ccccc2)c1O`, the activity change, less the hit threshold was -9.1%.

Turning to `Cc1ccc(CCNC(=O)c2cccc(NC3=NC4CS(=O)(=O)CC4S3)c2)cc1` (centres undefined), the activity change, less the hit threshold is -10.3%. Under `C/C(=N\NC(N)=S)c1ccncc1` stands -10.4%; under `Cc1cc(C(=O)NP(=O)(N2CCOCC2)N2CCOCC2)c(C)n1-c1ccc(Br)cc1`, -22%; under `S=C(N/N=C/c1ccc(Cl)cc1)N1CCOCC1`, -26.9%. The figure for `Cc1ccc(-c2csc(=S)[nH]2)cc1` is 83.7% (active). Under `NC(=O)CSc1nc2ccccc2c(=O)n1CCc1ccccc1` stands -15.2%. `CCOC(=O)C1CCN(C(=O)CCS(=O)(=O)c2ccc3c(c2)CCN3C(=O)CC)CC1`: the activity change, less the hit threshold is -16.7%. The figure for `O=C(CN1C(=O)COc2ccccc21)NCCCN1CCOCC1` is -8.4%; for `O=C(NC(=S)Nc1ccc(N2CCCCC2)c(Cl)c1)c1cccs1` it is -0.7%; for `COc1ccc(S(=O)(=O)Nc2cccc(-n3cnnn3)c2)cc1` it is -11.2%. For `N#Cc1cc(-c2ccccc2)nnc1Oc1ccccc1`, the activity change, less the hit threshold is -14.7%. Under `O=C(NC(=S)Nc1ccccc1Cl)c1ccco1` stands 10.4% (active). The figure for `CCOC(=O)C1CCN(S(=O)(=O)c2cccc3nonc23)CC1` is -11.1%. Under `COc1cc(/C=C2/C(=O)NN(c3ccc(Cl)c(Cl)c3)C2=O)cc([N+](=O)[O-])c1O` stands -18.7%.

`Cc1ccccc1C(=O)NC(=S)Nc1sc2c(c1C#N)CCC(C)C2` (centres undefined): the activity change, less the hit threshold is -29%.

With `CCCCCN(C(=O)CCC(=O)OC(C)C(=O)c1ccccc1)c1c(N)n(CCCC)c(=O)[nH]c1=O` (centres undefined), the activity change, less the hit threshold was -10.3%. The figure for `COC(=O)C1CCCN1C(=O)COc1ccc(Cl)cc1Br` (centres undefined) is 8.6% (active); for `CC(OC(=O)c1cc2c(s1)CCCCC2)C(=O)NC(N)=O` (centres undefined) it is -23.7%; for `COc1ccc(-n2ncc3c2CC(C)(C)CC3NC(=O)c2cn[nH]c2)cc1` (centres undefined) it is -22.9%. Under `CCOc1ccc(/C=C2/SC(=O)NC2=S)cc1` stands 83.5% (active).
